Measured values from PubChem BioAssay (NCATS).
Values joined by “and” are separate entries in the source; they are usually repeats but may differ in a detail not shown here. Equal entries are not always repeated. Records with an inconclusive call do not appear. Active and inactive are the calls of the source. The call rests on the fitted dose curve; in most records, active means well fitted curve in the direction sought with a large enough effect; inconclusive means small, poorly fitted or top-dose-only effect, or another doubt; inactive means no such curve, though single readings can be large; an effect the other way counts as inactive or inconclusive.

Columns and labels:
[1] = qHTS of pediatric cancer cell lines to identify multiple opportunities for drug repurposing: Primary screen for A673 cells (AID 1347092); further: nearly all actives have a fitted effect of over 45% in size
Outline: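 Luminescence from CellTiter-Glo, taken after 15 min at room temperature, served as the proxy for metabolically active cells following 48 h treatment. Both potency and efficacy were taken from curves fitted to the titration data.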

[2] = qHTS of pediatric cancer cell lines to identify multiple opportunities for drug repurposing: Primary screen for SK-N-MC cells (AID 1347093)
Outline: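 Metabolically active cells were quantified by ATP-dependent luminescence (CellTiter-Glo, 15 min at room temperature) following 48 h treatment. Cells had been plated at 500-1,000 per well and settled for 5 h beforehand.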

[3] = qHTS of pediatric cancer cell lines to identify multiple opportunities for drug repurposing: Primary screen for BT-37 cells (AID 1347094)
Outline: (§1)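 Cells plated at 500-1,000/well in growth medium, compounds added after 5 h. MIPE tested at 11 points (from 0.78 nM), NPC at 8 points (from 0.59 nM). CellTiter-Glo luminescence after 48 h; concentration-response curves from primary screen.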

[4] = qHTS of pediatric cancer cell lines to identify multiple opportunities for drug repurposing: Primary screen for NB-EBc1 cells (AID 1347095)
Outline: as §1

[5] = qHTS of pediatric cancer cell lines to identify multiple opportunities for drug repurposing: Primary screen for U-2 OS cells (AID 1347096); further: nearly all actives have a fitted effect of over 50% in size
Outline: (§2)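 Cells (500-1,000/well) rested 5 h, then received compounds for 48 h; metabolically active cells were measured by CellTiter-Glo luminescence. Final concentrations spanned up to 46 µM (MIPE, 11-point) or 0.59 nM-46 µM (NPC, 8-point) in primary screens, 11-point in follow-ups.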

[6] = qHTS of pediatric cancer cell lines to identify multiple opportunities for drug repurposing: Primary screen for Saos-2 cells (AID 1347097); further: nearly all actives have a fitted effect of over 40% in size
Outline: as §1

[7] = qHTS of pediatric cancer cell lines to identify multiple opportunities for drug repurposing: Primary screen for SK-N-SH cells (AID 1347098); further: nearly all actives have a fitted effect of over 65% in size
Outline: as §2

[8] = qHTS of pediatric cancer cell lines to identify multiple opportunities for drug repurposing: Primary screen for NB1643 cells (AID 1347099); further: nearly all actives have a fitted effect of over 50% in size
Outline: as §1

[9] = qHTS of pediatric cancer cell lines to identify multiple opportunities for drug repurposing: Primary screen for Rh18 cells (AID 1347102); further: nearly all actives have a fitted effect of over 65% in size
Outline: as §2

[10] = qHTS of pediatric cancer cell lines to identify multiple opportunities for drug repurposing: Primary screen for OHS-50 cells (AID 1347103); further: nearly all actives have a fitted effect of over 40% in size
Outline: as §2

[11] = qHTS of pediatric cancer cell lines to identify multiple opportunities for drug repurposing: Primary screen for RD cells (AID 1347104); further: nearly all actives have a fitted effect of over 55% in size
Outline: as §1

[12] = qHTS of pediatric cancer cell lines to identify multiple opportunities for drug repurposing: Primary screen for Rh41 cells (AID 1347108); further: nearly all actives have a fitted effect of over 70% in size
Outline: as §1

[13] = qHTS of pediatric cancer cell lines to identify multiple opportunities for drug repurposing: Primary screen for LAN-5 cells (AID 1347100)
Outline: as §2

[14] = qHTS of pediatric cancer cell lines to identify multiple opportunities for drug repurposing: Primary screen for BT-12 cells (AID 1347101); further: nearly all actives have a fitted effect of over 25% in size
Outline: as §2

[15] = qHTS of pediatric cancer cell lines to identify multiple opportunities for drug repurposing: Primary screen for MG 63 (6-TG R) cells (AID 1347105); further: nearly all actives have a fitted effect of over 50% in size
Outline: as §1

[16] = qHTS of pediatric cancer cell lines to identify multiple opportunities for drug repurposing: Primary screen for control Hh wild type fibroblast cells (AID 1347106); further: nearly all actives have a fitted effect of over 55% in size
Outline: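 Viability after 48 h compound treatment at 37C, 500-1,000 cells/well, read as ATP luminescence with CellTiter-Glo. Primary screens used 11-point (MIPE, 0.78 nM-46 µM) or 8-point (NPC, 0.59 nM-46 µM) final concentrations; follow-up screens used 11-point dilutions.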

[17] = qHTS of pediatric cancer cell lines to identify multiple opportunities for drug repurposing: Primary screen for Rh30 cells (AID 1347107); further: nearly all actives have a fitted effect of over 75% in size
Outline: as §2

[18] = qHTS of pediatric cancer cell lines to identify multiple opportunities for drug repurposing: Confirmatory screen for NB1643 cells (AID 1347109); further: nearly all actives have a fitted effect of over 45% in size
Outline: as §2

[19] = qHTS of pediatric cancer cell lines to identify multiple opportunities for drug repurposing: Confirmatory screen for A673 cells (AID 1347110);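 further: cells exposed to compound for 48 h before the viability read; nearly all actives have a fitted effect of over 65% in size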
Outline: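 qHTS titration format: primary MIPE 0.78 nM-46 µM (11 pts), NPC 0.59 nM-46 µM; confirmation 11 pts. 48 h, CTG luminescence.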

[20] = qHTS of pediatric cancer cell lines to identify multiple opportunities for drug repurposing: Confirmatory screen for SK-N-MC cells (AID 1347111);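 further: cells exposed to compound for 48 h before the readout; nearly all actives have a fitted effect of over 70% in size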
Outline: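 Seed 500-1,000 cells/well; rest 5 h at 37 degrees C. Pin-transfer compounds, 11-point titration. Incubate 48 h. Add CellTiter-Glo, 15 min RT, read luminescence.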

Measured: Potency
Potency means the concentration at half of the fitted maximal effect.

O=C(CCCCCCC(=O)Nc1ccccc1)NO
active: [1] 3.35 µM and 4.69 µM | [2] 1.48 µM | [3] 5.5 µM and 7.69 µM | [4] 1 nM and 1.48 µM | [5] 3.35 µM and 4.69 µM | [6] 4.73 µM and 5.9 µM | [7] 2.73 µM and 7.64 µM | [8] 944 nM and 1.32 µM | [9] 2.99 µM and 4.18 µM | [10] 2.19 µM and 2.73 µM | [11] 5.31 µM and 6.62 µM | [12] 3.35 µM and 5.9 µM

O=c1c(-c2ccc(O)cc2)coc2cc(O[C@@H]3O[C@H](CO)[C@H](O)[C@H](O)[C@H]3O)ccc12
not listed: [18] | [19] | [20]
inactive: all other assays above

COc1ccc2cccc(CCNC(C)=O)c2c1
not listed: [8] | [18] | [19] | [20]
inactive: all other assays above

NC(N)=Nc1nc(CSCC/C(N)=N/S(N)(=O)=O)cs1
not listed: [13] | [18] | [19] | [20]
inactive: all other assays above

CC(C)C(C)C=CC(C)C1CCC2C3=CC=C4CC(O)CCC4(C)C3CCC21C (centres undefined)
not listed: [7] | [15] | [18] | [19] | [20]
inactive: all other assays above

CCn1cc(C(=O)O)c(=O)c2ccc(C)nc21
not listed: [18] | [19] | [20]
inactive: all other assays above

CC(=O)c1ccc(S(=O)(=O)NC(=O)NC2CCCCC2)cc1
not listed: [10] | [18] | [19] | [20]
inactive: all other assays above

O=C1c2ccccc2-[n+]2ccc3c([nH]c4ccccc43)c21
active: [1] 1.18 µM | [2] 1.32 µM | [3] 2.43 µM | [4] 0.833 µM | [5] 9.35 µM | [6] 2.35 µM | [8] 5.26 µM | [13] 1.66 µM | [14] 6.85 µM | [9] 2.35 µM | [11] 1.87 µM | [15] 2.96 µM | [16] 9.35 µM | [17] 4.18 µM | [12] 2.96 µM | [18] 2.08 µM | [19] 2.93 µM

CCN(CC)C(=O)c1ccc(O)c(OC)c1
not listed: [15] | [18] | [19] | [20]
inactive: all other assays above

O=C1NC(=O)C(c2ccccc2)(c2ccccc2)N1
not listed: [10] | [14] | [18] | [19] | [20]
inactive: all other assays above

CO[C@H]1C=CO[C@@]2(C)Oc3c(C)c(O)c4c(O)c(c5c(c4c3C2=O)NC2(CCN(CC(C)C)CC2)N=5)=NC(=O)C(C)=CC=C[C@H](C)[C@H](O)[C@@H](C)[C@@H](O)[C@@H](C)[C@H](OC(C)=O)[C@H]1C
not listed: [10] | [13] | [18] | [19] | [20]
inactive: all other assays above

CC(=Cc1ccccc1)C=C1SC(=S)N(CC(=O)O)C1=O
active: [2] 13.2 µM
not listed: [7] | [18] | [19] | [20]
inactive: all other assays above

CC1(C)Cc2c(sc(NC(=S)NC(=O)c3ccccc3)c2C(=O)O)CO1
active: [1] 23.5 µM | [2] 1.66 µM | [8] 5.26 µM | [11] 33.2 µM
not listed: [7] | [15] | [18] | [19] | [20]
inactive: all other assays above

O=C1C(Cl)=C(NCCN2CCOCC2)C(=O)c2ncccc21
active: [1] 1.87 µM | [2] 7.43 µM | [3] 3.43 µM | [4] 4.69 µM | [5] 5.9 µM | [6] 2.35 µM | [7] 7.64 µM | [8] 9.35 µM | [13] 8.33 µM | [14] 3.43 µM | [9] 2.35 µM | [10] 9.68 µM | [11] 5.9 µM | [15] 18.7 µM | [16] 11.8 µM | [17] 8.33 µM | [12] 4.69 µM | [18] 4.14 µM | [19] 2.08 µM | [20] 1.04 µM

Cc1nc(N)sc1-c1ccnc(Nc2ccc(N3CCOCC3)cc2)n1
active: [1] 9.35 µM | [2] 1.05 µM | [3] 24.3 µM | [4] 23.5 µM | [5] 18.7 µM | [6] 11.8 µM | [7] 6.81 µM | [8] 9.35 µM | [9] 16.6 µM | [10] 3.85 µM | [11] 20.9 µM | [16] 16.6 µM | [12] 18.7 µM

CC1(C)O[C@H]2C[C@@H]3[C@H]4CCC5=CC(=O)C=C[C@]5(C)[C@@]4(F)[C@@H](O)C[C@]3(C)[C@]2(C(=O)CO)O1
active: [1] 3.72 µM | [2] 8.33 µM | [3] 13.7 µM | [4] 2.35 µM | [8] 14.8 µM | [13] 7.43 µM
not listed: [10] | [14] | [15]
inactive: all other assays above

COc1cc2nc(-c3ccc(N4CCN(C)CC4)cc3)nc(NCCN3CCOCC3)c2cc1OC
active: [1] 0.0235 µM | [2] 0.0372 µM | [3] 3.06 µM | [4] 1.48 µM | [5] 0.935 µM | [6] 0.296 µM | [7] 4.82 µM | [8] 1.87 µM | [14] 0.153 µM | [9] 0.235 µM | [10] 0.0544 µM | [11] 0.0418 µM | [15] 1.48 µM | [16] 3.32 µM | [17] 0.0469 µM | [12] 0.296 µM | [19] 0.208 µM

C[N+](C)(C)CC(=O)O
active: [2] 16.6 µM
not listed: [10] | [18] | [19] | [20]
inactive: all other assays above

C[N+]1(C)[C@@H]2CC(OC(=O)[C@H](CO)c3ccccc3)C[C@H]1[C@H]1O[C@@H]12 (some centres undefined)
not listed: [8] | [18] | [19] | [20]
inactive: all other assays above

O=C1NCC2(CCN(CCc3ccccc3)CC2)O1
not listed: [18] | [19] | [20]
inactive: all other assays above

CN(C)CCC(c1ccccc1)c1ccccn1 (centres undefined)
not listed: [18] | [19] | [20]
inactive: all other assays above

CCC(=O)O[C@]1(C(=O)CO)CC[C@H]2[C@@H]3CCC4=CC(=O)CC[C@]4(C)[C@@H]3CC[C@@]21C
not listed: [7] | [10] | [18] | [19] | [20]
inactive: all other assays above

CN1C[C@H]2c3ccccc3Oc3ccc(Cl)cc3[C@@H]2C1
active: [10] 21.9 µM
not listed: [14] | [15] | [18] | [19] | [20]
inactive: all other assays above

CN[C@@H](C)C(=O)N[C@H]1CN(C(=O)CC(C)C)CC[C@H]2CC[C@@H](C(=O)NC(c3ccccc3)c3ccccc3)N2C1=O
inactive: [5] | [8] | [16] | [17] | [18]
active: [1] 0.0074 µM | [2] 0.372 µM | [3] 0.153 µM | [4] 2.96 µM | [6] 0.296 µM | [13] 0.187 µM | [14] 0.485 µM | [10] 0.243 µM | [20] 7.37 µM

CC(=O)CCCCn1c(=O)c2c(ncn2C)n(C)c1=O
not listed: [9] | [10] | [13] | [18] | [19] | [20]
inactive: all other assays above

C=C1C(=O)[C@@]23C(CC[C@@H]1[C@H]2O)[C@@]12CO[C@]3(O)[C@@H](O)[C@@H]1C(C)(C)CC[C@@H]2O (some centres undefined)
inactive: [16]
active: [1] 3.72 µM | [2] 1.66 µM | [3] 27.3 µM | [4] 2.09 µM | [5] 14.8 µM | [6] 4.69 µM | [7] 15.2 µM | [8] 1.48 µM | [13] 1.66 µM | [14] 3.43 µM | [9] 9.35 µM | [10] 9.68 µM | [11] 9.35 µM | [15] 4.69 µM | [17] 7.43 µM | [12] 4.69 µM | [18] 4.14 µM | [19] 9.27 µM | [20] 4.65 µM
